# Laboratory results as given in PubChem BioAssay AID2284421 (EPA ToxCast).
# Calls of active or inactive are those of the source. Rule for the calls: active = hit-call score of the fitted dose curve at least 0.9, where 1 is the maximum; inactive = score below 0.9.
# Tested on: Brachyury (BRA) Protein Expression, Deisenroth Lab, TBXT (gene 6862)
# Test: CCTE_Deisenroth_DEVTOX-GLR_Meso_BRA: CCTE's DevTox GLR-Meso Assay Evaluation of Brachyury (BRA) Protein Expression, Deisenroth Lab
# Description: CCTE_Deisenroth_DEVTOX-GLR_Meso assay is a cell-based, multiplex-readout assay that uses RUES2-GLR, a human pluripotent cell line, with measurements taken at 48 hours after chemical dosing in a 384-well microplateCCTE_Deisenroth_DEVTOX-GLR_Meso_BRA is 1 of 4 assay components calculated from the CCTE_Deisenroth_DEVTOX-GLR_Meso assay and it measures an the percentage of cells in an mesoderm state. Using a type of inducible fluorescent protein reporter, gain-of-signal activity can be used to understand changes in gene expression with fluorescent microscopy. The percentage of BRA+ cells are determined by calculating the number of BRA+ cells divided by the cell count. To generalize the intended target to other relatable targets, this assay component is annotated to the transcription factor intended target family, where the subfamily is T-box protein.Data from the assay component CCTE_Deisenroth_DEVTOX-GLR_Meso_BRA was analyzed as 1 assay endpoint. The endpoint is the percent change in BRA+ cell population relative to the 0.2% DMSO control in the CCTE_Deisenroth_DEVTOX-GLR_Meso assay. Furthermore, this assay endpoint can be referred to as a primary readout, because this assay has produced multiple assay endpoints where this one serves as a measure of mesoderm differentiation.
# All assay protocols are aligned to the DevTox GLR-Endo assay workflow. Cells are seeded into 384-well microplates for 24 hours prior to initiating differentiation in defined media for a total duration of 48 hours. A total of two chemical exposures are administered in 24-hour intervals during the 48-hour differentiation period. At the assay termination point, cells are fixed and stained with a fluorescent dye demarcating the nucleus. High-content imaging is used to acquire brightfield and fluorescent channel images across 5 fields per well. Cell identification and mean biomarker fluorescence intensities are calculated with image analysis software to determine the total cell counts for viability assessment and the biomarker expression frequency for each lineage-dependent assay. A typical experimental design tests a 10-point concentration series (1 nM - 200 uM) for 28 compounds in single technical replicate. Assay plate controls include non-differentiated pluripotent cells (baseline control), lineage-specific differentiated cells (differentiation control), and DMSO solvent exposed differentiated cells (solvent control). Experiments typically comprise a minimum of four experimental replicates (n=4).
SMILES,outcome,AC50
O=C1NS(=O)(=O)c2ccccc21,inactive,
CC1(C)S[C@@H]2[C@H](NC(=O)Cc3ccccc3)C(=O)N2[C@H]1C(=O)O,inactive,
CCCC(CCC)C(=O)O,inactive,
CN(Cc1cnc2nc(N)nc(N)c2n1)c1ccc(C(=O)N[C@@H](CCC(=O)O)C(=O)O)cc1,inactive,
Nc1nc2ncc(CNc3ccc(C(=O)N[C@@H](CCC(=O)O)C(=O)O)cc3)nc2c(=O)[nH]1,inactive,
CC(C)(c1ccc(O)cc1)c1ccc(O)cc1,inactive,
CC1=C(/C=C/C(C)=C/C=C/C(C)=C/C(=O)O)C(C)(C)CCC1,inactive,
CS(=O)(=O)OCCCCOS(C)(=O)=O,inactive,
O=c1[nH]cc(F)c(=O)[nH]1,inactive,
CC1=C(/C=C/C(C)=C/C=C/C(C)=C\C(=O)O)C(C)(C)CCC1,inactive,
CC(=O)Nc1ccc(O)cc1,inactive,
O=C1CCC(N2C(=O)c3ccccc3C2=O)C(=O)N1 (stereo unspecified),inactive,
O=C1NC(=O)C(c2ccccc2)(c2ccccc2)N1,inactive,
Nc1cccc2c1C(=O)N(C1CCC(=O)NC1=O)C2=O (stereo unspecified),inactive,
CC/C(=C(/CC)c1ccc(O)cc1)c1ccc(O)cc1,,19.8 µM (active)
CCN(CC)CCNC(=O)c1c(C)[nH]c(/C=C2\C(=O)Nc3ccc(F)cc32)c1C,inactive,
